Source: PubChem BioAssay AID1851 (National Center for Advancing Translational Sciences (NCATS), 2009)
In all, about 16,000 compounds went through this assay and about 5,100 (32%) were called active. Not shown: some 25% with an inconclusive outcome. Calls come from the whole dose curve; as a rule, active = well fitted curve in the direction sought with a large enough effect; inconclusive = small, poorly fitted or top-dose-only effect, or effect the other way; inactive = no such curve, though single readings can be large or run the other way. The list shows a part of the results.

Target: Cytochrome P450 3A4 (Homo sapiens) (UniProt P08684)
Sequence (P08684 whole entry, looked up): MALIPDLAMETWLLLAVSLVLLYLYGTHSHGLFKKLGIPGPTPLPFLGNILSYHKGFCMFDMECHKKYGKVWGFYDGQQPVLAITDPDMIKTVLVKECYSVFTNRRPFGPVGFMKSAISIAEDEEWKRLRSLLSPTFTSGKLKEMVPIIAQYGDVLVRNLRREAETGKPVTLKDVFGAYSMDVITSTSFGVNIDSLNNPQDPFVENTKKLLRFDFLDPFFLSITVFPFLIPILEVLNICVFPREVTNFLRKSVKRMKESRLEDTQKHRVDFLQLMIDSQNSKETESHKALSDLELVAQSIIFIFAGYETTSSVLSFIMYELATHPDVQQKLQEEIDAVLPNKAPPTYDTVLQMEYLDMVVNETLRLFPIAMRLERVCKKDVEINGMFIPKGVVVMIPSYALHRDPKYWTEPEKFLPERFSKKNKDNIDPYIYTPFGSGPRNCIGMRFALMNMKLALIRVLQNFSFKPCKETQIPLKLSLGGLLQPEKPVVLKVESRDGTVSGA
Experiment: Cytochrome panel assay with activity outcomes
Settings: recombinant CYP, pro-luciferin dealkylation, luminescence, p450-cyp3a4; series mostly up to 57.1 µM
% is set by controls: 0 for no effect and ±100 for the full control effect.

AC50, inactive:
O=C(CO)N/N=C/c1ccccc1F
O=c1c(-c2cccc(Cl)c2)nc2cncnc2n1Cc1ccccc1
COc1ccc(NC(=O)C2(c3ccc(NC(=O)c4ccc(OC(C)=O)cc4)cc3)CCCC2)cc1
N[C@@H](Cc1cc(CP(=O)(O)O)cc(-c2ccccc2Cl)c1)C(=O)O
O=C(CN1CCN(S(=O)(=O)c2ccccc2)CC1)NC(=O)NCc1ccccc1
Cc1ccc(C2C(C(=O)c3ccco3)=C(O)C(=O)N2c2nnc(C)s2)cc1 (stereo not drawn)
CCN(CC)CCOC(=O)C1(c2ccc([N+](=O)[O-])cc2)CCCC1
C/C(=N/NC(=O)Cc1cccn1C)c1ccccc1
Cc1nc2nc(C)c(CCC(=O)NCCCN3CCN(c4cccc(Cl)c4)CC3)c(C)n2n1
CCC(CC)C(=O)Nc1c2cnn(-c3ccccc3)c2nc(=O)n1-c1ccccc1
COc1ccc(NC(=O)N2CCCC2C(=O)Nc2ccccc2)cc1 (stereo not drawn)
COC(=O)c1sccc1NC(=O)CN(C)NS(=O)(=O)c1ccc(F)cc1
CCOc1ccc(-n2c(=O)[nH]cc(C(=O)N3CCCc4ccccc43)c2=O)cc1
O=C(O)Cc1c[nH]c2ccc(O)cc12
COc1ccccc1OCCCCCc1c(C)n[nH]c1C
Cc1ccc(C)c(NC(=O)Cn2nnc(C(=O)NCc3cccs3)c2N)c1
O=S(Cc1ccccc1)CC(O)(c1ccccc1)c1ccccc1 (stereo not drawn)
CC1CCCN(CCCNC(=O)C2CC(=O)N(c3ccc(F)c(Cl)c3)C2)C1 (stereo not drawn)
O=C(Nc1ccccc1N1CCOCC1)c1ccccc1[N+](=O)[O-]
CCC(C)NC(=O)C1CC(c2ccc(OC)cc2)=NO1 (stereo not drawn)
O=C1NCCCC1C(=O)Nc1ccccc1C(F)(F)F (stereo not drawn)
O=C(/C=C\c1ccc(O)c(O)c1)O[C@@H]1C[C@](O)(C(=O)O)C[C@@H](O)[C@@H]1O
CC(=O)NC1=NN(c2ccccc2)C(=O)C1
CCC(C)NCc1ccc(C(=O)OC)o1 (stereo not drawn)
CCOC(=O)c1c(NC(=S)NC(=O)c2cnn(CC)c2)sc2c1CCC(C)C2 (stereo not drawn)
CC1(C)Oc2ccc(C#N)cc2[C@H](N2CCCC2=O)[C@H]1O
CCN(CC)Cc1c(O)c(Cl)cc2c3c(c(=O)oc12)CCCC3
CN1CCN(c2ncc3ncc(=O)n(-c4ccccc4)c3n2)CC1
C[C@@H]1O[C@H](O[C@@H]2[C@H](C)O[C@H](O[C@@H]3[C@H](C)O[C@H](O[C@H]4CC[C@]5(C)[C@@H](CC[C@@H]6[C@H]5C[C@@H](O)[C@]5(C)[C@@H](C7=CC(=O)OC7)CC[C@]65O)C4)C[C@@H]3O)C[C@@H]2O)C[C@H](O)[C@@H]1O
C=CCNC(=O)C1CCN(S(=O)(=O)CC)CC1
Cc1c(NC(=O)/C=C/C(=O)O)cccc1[N+](=O)[O-]
N#Cc1c(-c2ccccc2)nc2n(c1=O)CCS2

AC50, active:
O=C(c1cnccn1)N1CCC[C@@]2(CCN(Cc3nccs3)C2)C1 15.8 µM
Cc1c(C(=O)N2CCCCCC2)nnn1-c1nonc1N 11.2 µM
Cc1nn(C)c(Cl)c1S(=O)(=O)N[C@@H](c1ccccc1)[C@]1(C)C[C@H]1[C@@H](C)C(=O)Nc1ccc2ccccc2c1 1.26 µM
O=C(Oc1ccccc1)N1CCC2(CCCN(c3ccc(-c4ccccc4)cc3)C2)CC1 31.6 µM
O=C(/C=C\NCC(=O)c1ccccc1)c1ccccc1 15.8 µM
COc1ccccc1CCn1c(=O)c(-c2cccs2)nc2cncnc21 3.16 µM
O=C(CCc1ccc(S(=O)(=O)NC2CCCCC2)cc1)N(Cc1ccccc1)Cc1ccccc1 3.16 µM
COc1cccc2c1[C@@H]1CN(CCCCn3c(=O)[nH]c4c(sc5ncc(-c6ccccc6)nc54)c3=O)C[C@H]1CO2 15.8 µM
CN(C)C(=O)c1ccc(-c2ccc3ncnc(N4CCOCC4)c3c2)cc1 15.8 µM
CN1CCc2ccccc2[C@@H]1Cc1ccccc1NC(=O)c1sc2ccccc2c1Cl 1.58 µM
CCCCNC(=O)CCC(=O)Nc1ccc2nc(N3CCOCC3)cc(C)c2c1 5.01 µM
Cc1ccc(NC(=O)C2(NC(=O)c3cccc(N4C(=O)CSC4c4ccccc4)c3)CCCCC2)cc1 (stereo not drawn) 2.82 µM
COCCn1c(=O)c(CCc2ccccc2)nc2cnc(OC)nc21 12.6 µM
O=C(NCC(c1cccnc1)N1CCOCC1)Nc1ccccc1 (stereo not drawn) 14.1 µM
CC(C)(C=O)Cc1cc(C(C)(C)C)c(O)c(C(C)(C)C)c1 12.6 µM
Fc1ccc(Nc2ncncc2-c2ccccc2C(F)(F)F)cc1 0.398 µM
COc1ccc2[nH]cc(CCNc3ncncc3-c3ccccc3C(F)(F)F)c2c1 0.251 µM
COC(=O)[C@@]1(Cc2ccccc2)[C@H]2c3cc(C(=O)N4CCCC4)[nH]c3C[C@H]2CN1C(=O)c1ccccc1 2.51 µM
ON(CCc1ccncc1)Cc1ccccc1 1 µM
O=C(CC1C(=O)N(c2ccc(Cl)cc2)C(=S)N1CCc1ccncc1)Nc1ccc(F)cc1 (stereo not drawn) 1.26 µM
CN(C)C(=O)CN(c1ccc2c(c1)OCO2)S(C)(=O)=O 25.1 µM
Cc1cc(SCC(=O)c2ccccc2)nc(SCC(=O)c2ccccc2)n1 2.82 µM
Cc1ccc(NC2c3ncccc3C(=O)N2Cc2ccc(F)cc2)cc1 (stereo not drawn) 4.47 µM
CCC(C)(C(=O)NC1CCCC1)N(Cc1ccco1)C(=O)c1ccccn1 (stereo not drawn) 8.91 µM
COC(=O)[C@@]1(Cc2ccccc2)[C@H]2c3cc(C(=O)N(C)C)n(Cc4c(CO)[nH]cc(C)c4=O)c3C[C@H]2CN1C(=O)c1ccccc1 1.58 µM
Nc1ccccc1C(=O)/C=C\c1ccc2c(c1)OCO2 3.16 µM
COc1ccc(Oc2ncc3nc(C)c(=O)n(-c4ccc(OC)cc4)c3n2)cc1 3.98 µM
COC(=O)c1[nH]c2ccc(Br)cc2c1NC(=O)CN1CCN(C2CCCCC2)CC1 14.1 µM
CCOC(=O)c1sc(NC(=O)CSc2n[nH]c(-c3ccc(Cl)cc3Cl)n2)c(C#N)c1C 10 µM
Cn1cc(-c2nc3cnc(N4CCNCC4)nc3n(C)c2=O)c2ccccc21 20 µM
Cc1ccc(Nc2nc(-c3c(C)nc4ncccn34)cs2)cc1 25.1 µM
COc1cc(OC)cc(C(=O)NC(=S)NCCc2ccccc2)c1 3.98 µM
CCOC(=O)c1oc2ccccc2c1NC(=O)c1ccc2c(c1)OCO2 2.24 µM
COc1cccc(Cn2c(=O)c(-c3ccccc3)nc3cnc(N4CCNCC4)nc32)c1 20 µM
Cc1ccc(C(=O)COC(=O)c2ccc3c(c2)C(=O)N(c2cccc4ncccc24)C3=O)cc1C 1.26 µM
Cc1nc(NC(=O)c2ccccc2)sc1-c1csc(Nc2ccc(Cl)cc2Cl)n1 11.2 µM
COc1ccc(C(=O)N2CCC3(CCCN(C(=O)Nc4cccc(C#N)c4)C3)CC2)cc1 6.31 µM
Cc1ccc(OCCNC(=O)c2cc(-n3cnnc3)ccc2Cl)cc1C 7.94 µM
C/C(CCN1CCCc2nc(C)c(C)cc21)=N\OC[C@@H](O)COCc1ccco1 3.98 µM

activity, negative = inhibition, inactive:
CCCOc1ccc(OCCNC2CCCC2)cc1 10% [at 2.29 µM]
CC(C)N(Cc1ccccc1)S(=O)(=O)c1n[nH]c(C(C)(C)C)n1 -24.5% [at 11.4 µM]
CSC1=N/C(=C\c2ccc(Br)o2)C(=O)S1 -3.65% [at 11.4 µM]
CC(C)c1ccc2c(c1)C(c1ccc(N3CCOCC3)cc1)=NNC(c1cccs1)=N2 9.44% [at 2.29 µM]
Cc1cc(=O)oc(C)c1C(=O)NCc1ccccc1 0.149% [at 2.29 µM]
Nc1nc(Cl)cc(NCCO)n1 -4.92% [at 11.4 µM]
O=C(Nc1cccc(OC(=O)c2ccco2)c1)c1ccco1 3.14% [at 11.4 µM]
C[N+]1(CCCC[N+]2(C)CCCCCCC2)CCCCCCC1 6.39% [at 11.4 µM]
CN=C(N)/N=C(\N)Nc1cc2ccccc2c2ccccc12 -14.5% [at 11.4 µM]
COC(=O)c1[nH]c2ccc(Br)cc2c1NC(=O)CN1CCCc2ccccc21 -23.9% [at 2.29 µM]
Cc1ccc(S(=O)(=O)N[C@H](CO)C(=O)O)cc1 -3.82% [at 11.4 µM]
O=C1COc2ccccc2CN1 5.27% [at 2.29 µM]
O=C(Cc1ccccc1)NC(=S)Nc1cc(C(F)(F)F)ccc1Cl -7.93% [at 2.29 µM]
CC(=O)OC[C@@H]1O[C@@H](O/N=C2/C[C@@H](O)[C@@H](O)[C@@H]3[C@@H]4C(=O)N(C5CCCCC5)C(=O)[C@H]4CC[C@@H]23)[C@H](OC(C)=O)[C@H](OC(C)=O)[C@@H]1OC(C)=O -21.5% [at 11.4 µM]
Cc1cc(Oc2ccccc2)nc(NCc2ccccc2)n1 7.15% [at 11.4 µM]
O=C(O)CCSCc1ccccc1 -12.2% [at 11.4 µM]
O=C(NNC(=O)C1CCCCC1)c1cnccn1 -0.435% [at 2.29 µM]
COc1ccc(/C=N\NC(=O)O)cc1 -13.4% [at 11.4 µM]
N[C@@H](Cc1cccc([N+](=O)[O-])c1)C(=O)O -9.82% [at 11.4 µM]
O=CN[C@@H](Cc1cnc[nH]1)C(=O)O -4.87% [at 11.4 µM]
O=C(NCCCN1CCCC1=O)c1ccc(CNS(=O)(=O)c2ccc(F)cc2)cc1 -13.5% [at 11.4 µM]
O=C(N/N=C1/C[C@@H](O)[C@@H](O)[C@@H]2[C@@H]3C(=O)N(Cc4ccccc4)C(=O)[C@H]3CC[C@H]12)OCc1ccccc1 -21.6% [at 11.4 µM]
